Assay outcomes as filed in PubChem BioAssay.
Only some compounds are listed: those with a hit (about 14% of all), similar ones and a draw of the others.
Pf growth 48h = P. falciparum growth inhibition at 48 hours (one generation) | 310,000 tested, 5.9% active | P. falciparum luciferase growth in erythrocytes, 48 h | Potency, µM (highest dose often 28.7 µM), without a hit: at the highest dose activity change, negative = inhibition, actives largely listed as inhibitors; further: potency means the concentration at half of the fitted maximal effect
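Cell-based growth assay: transgenic P. falciparum expressing firefly luciferase, cultured in red cells within RPMI 1640 containing 0.5% w/v Albumax, 24 mM bicarbonate and gentamycin. A drop in luciferase activity indicates inhibition.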
HCV inhibitor = blocks hepatitis C virus; AID 651820; Huh7.5.1 HCVcc-Cre infection, luciferase reporter, 44 h; 340,000 tested, 3.4% active; Potency, µM (series often up to 41.8 µM), for inactives: at the top dose activity change, negative = inhibition, hits mostly inhibitors; further: potency means the concentration at half of the fitted maximal effect
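Seed cells (1,000/well) for 4 h; treat with compound and infect with HCVcc-Cre, moi about 0.5. Incubate 44 h, then detect luciferase activity.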
Marburg entry inh = inhibitors of Marburg virus binding or cell entry | Marburg virus pseudotyped entry inhibition, cell reporter | Potency, µM (doses to about 37.8 µM), for inactives: at the highest dose activity change, negative = inhibition, hits mostly inhibitors | 300,000 tested, 1.8% active | AID 540276; calls by dose curve; tested in HEK293 cells; further: potency means the concentration at half of the fitted maximal effect
Pf growth 96h = P. falciparum growth inhibition at 96 hours. 320,000 tested, 6.9% active. Potency, µM (highest dose often 28.7 µM), for the others: at the top dose activity change, negative = inhibition, usual class: inhibitors. P. falciparum luciferase reporter growth, 96 h; further: potency means the concentration at half of the fitted maximal effect
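Parasite growth measured via integrated firefly luciferase reporter in P. falciparum. Infected erythrocytes at 2% hematocrit, 0.05% parasitemia final were treated 96 hours at 37 C under 5% CO2, and luminescence was read.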
LASV entry inh = blocks Lassa virus binding to or entry into cells; Potency, µM (titrated, usually from 37.9 µM), without a hit: top-dose activity change, negative = inhibition, most hits filed as inhibitors; Lassa virus pseudotype entry inhibition, cell reporter; 300,000 tested, 1.2% active; calls by dose curve; tested in HEK293 cells; further: potency means the concentration at half of the fitted maximal effect; nearly all actives have a fitted effect of over 50% in size
HCMV inh = inhibitors of human cytomegalovirus. HFF cells, HCMV-luciferase reporter, 72 h; active compounds read low. activity change, negative = inhibition, % at 57.5 µM. 410,000 tested, 4.5% active; in the data active means activity change below about -60%; inconclusive means no clear call, values can overlap the other calls; inactive means above about -39%
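HFF cells seeded 16 h at 37C, treated with compounds, infected with luciferase-reporter HCMV at MOI 1 PFU/cell; luciferase read at 72 h post infection, normalized to buffer-only and Salinomycin controls.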
Starred values were filed as active, the others as inactive; ? = inconclusive; . = no result given; ! = not confirmed by another sample; [ ] = another dose, or the depositor's remark. Unless noted, the call rests on the fitted dose curve; in most records, active means well fitted inhibition curve with a large enough effect; inconclusive means small, poorly fitted or top-dose-only effect, or another doubt; inactive means no such curve, though single readings can be large or run the other way. On the % scale 0 is the no-effect control and ±100 the full control effect.

SMILES	Pf growth 48h	HCV inhibitor	Marburg entry inh	Pf growth 96h	LASV entry inh	HCMV inh
COc1ccc(S(=O)(=O)N2CCC(n3c(C(F)(F)F)nc4cccnc43)CC2)cc1OC	.	.	.	.	-0.3%[46.1 µM]	-7.6
CCc1cccc(NC(=O)Cn2cccc2)c1	72.1%	21.8%	-0.4%	4.65µM*	0.9%	-32.4
CCCc1nc2ccc(NC(=O)CC(C)(C)C)cn2n1	.	.	.	.	.	49.5
CC1=C(c2ccc(C)c(C)c2)S(=O)(=O)N=C1N1CCC(C(=O)NCc2ccc(C)o2)CC1	.	.	.	.	19.5%[46.1 µM]	0.1
CCCNCC(O)COc1ccccc1C(=O)CCc1ccccc1 (stereo not drawn)	1.17µM*	-17.0%[8.37 µM]	9.2µM*	3.29µM*!	?	28.1
Nc1ccc2nc(CCCCc3nc4ccccc4[nH]3)[nH]c2c1	?	10.0%	.	?	.	16.7
COc1ccc(CN(C)Cc2c(O)ccc3cc(Br)ccc23)cc1OC	?	-3.7%	?	?	4.5%[46.1 µM]	-65.8*
O=C(/C=C/c1ccc(F)cc1)NCc1cccs1	54.7%	1.0%	-8.5%	167.1%	?	16.5
CCCc1nn2c(=O)cc(COC(=O)c3ccccc3NC(=O)C3CCCCC3)nc2s1	.	.	.	.	19.5%[46.1 µM]	51.4
COc1ccc(-c2nn(-c3ccc(C)c(Cl)c3)c3c2cnc2cc(OC)c(OC)cc23)cc1	.	.	.	.	15.1%[46.1 µM]	2.2
CCn1c(SCC(=O)Nc2ccccc2)nc2c(c1=O)SCC2	.	.	.	.	.	-11.4
c1ccc2c(c1)NC1(CCCCC1)n1c-2nc2ccccc21	.	-4.3%	-11.5%	2.1%	-2.2%	75.0
COC(=O)C1=CN(c2ccc(Cl)cc2)C=C(C(=O)OC)C1c1ccc([N+](=O)[O-])cc1	13.1µM*	-27.5%	?	5.22µM*	?	7.8
O=C(CSc1nc2ccccc2c(=O)n1Cc1ccco1)NCCN1C(=O)CSC1=O	6.7%	10µM*	-1.6%[46.1 µM]	?	-11.9%	-31.9
COc1ccc(OC)c(CN2CCC(CO)(CCOc3ccccc3)CC2)c1	13.1µM*	0.2%	?	-7.5%	0.8%[46.1 µM]	51.6
Nn1c(SCC(=O)NC2CCS(=O)(=O)C2)nnc1-c1ccco1 (stereo not drawn)	.	-0.6%	?	.	0.6%[46.1 µM]	-31.6
N#Cc1ccsc1NC(=O)CCN1C(=O)C2CCCCC2C1=O (stereo not drawn)	.	0.6%	2.6%[46.1 µM]	.	-13.4%[46.1 µM]	-18.6
COc1cc(/C=C2\CCc3c2nc2ccccc2c3C(=O)O)cc(OC)c1OC	139.5%	7.2%	.	225.1%	.	0.0
CC1CCCC(NC(=S)NC(=O)c2cncc(Br)c2)C1C (stereo not drawn)	13.1µM*	2.9%	5.8%	23.3%	?	46.6
CCC(C(=O)NCc1ccco1)N(C(=O)CNS(=O)(=O)c1ccccc1)C1CCCCC1 (stereo not drawn)	.	27.6%	-12.8%	6.57µM*	-9.8%	-10.1
Cc1ccc(C)c(N2CCN(S(=O)(=O)c3ccc(C4CCCCC4)cc3)CC2)c1	.	.	?	.	4.0%[46.1 µM]	4.4
CCOc1ccc(C(c2c(O)cc(C)n(Cc3ccco3)c2=O)N2CCN(C)CC2)cc1 (stereo not drawn)	.	.	.	.	?	20.6
O=c1[nH]c(C2CCN(S(=O)(=O)c3ccccc3C(F)(F)F)CC2)nc2c1nnn2Cc1ccccc1	5.86µM*	18.9%	?	2.62µM*	.	?
CC(Oc1ccccc1)C(=O)Nc1ccccc1C(=O)OCc1cc(=O)n2nc(C3CC3)sc2n1 (stereo not drawn)	.	.	.	.	?	37.1
CC(C)N1CCN(Cc2ccc(OCc3ccccc3)cc2)CC1CCO (stereo not drawn)	-15.3%	?	.	?	.	?
SMILES	Pf growth 48h	HCV inhibitor	Marburg entry inh	Pf growth 96h	LASV entry inh	HCMV inh
O=C(COc1ccc(/C=N/NC(=O)c2cc3ccccc3o2)cc1Br)Nc1ccccc1	6.0%	?	?	?	?	-100.4*
COc1cccc(NC(=O)N2CC(=O)N3[C@@H](CO)[C@@H](c4ccc(Br)cc4)[C@@H]3C2)c1	.	.	.	.	.	-9.8
COc1ccc(CN2CCNC(=O)C2CC(=O)NCC2CCOCC2)c(F)c1 (stereo not drawn)	5.9%	12.8%	12.9%	10.4µM*	2.3%	-1.7
Brc1ccc(NCc2cccc3ccccc23)nc1	.	-27.6%	?	-9.6%	-7.3%	-21.5
CCn1cc(C(=O)NCc2ccncc2)c(=O)c2cc(F)c(N3CCN(C(=O)c4ccco4)CC3)cc21	6.57µM*	?	7.3%[46.1 µM]	10.4µM*	2.4%	-18.4
Cc1cc2nccc(-c3ccc(Cl)cc3Cl)n2n1	15.0%	?	.	-2.0%	.	-70.2*
COc1cc(-c2nc(CN3CCN(c4ncccn4)CC3)c(C)o2)ccc1F	-3.1%	-24.6%	-2.7%[14.2 µM]	-95.3%	9.3%	6.9
O=C1CC(=O)N(c2ccccc2)N1c1ccccc1	3.5%	0.1%	11.2%	46.0%	1.4%	16.5
OC(CN1CCN(c2ccccn2)CC1)Cn1c2ccccc2c2ccccc21 (stereo not drawn)	?	?	-0.2%	1.85µM*	.	25.5
CCCCCOC(=O)c1[nH]c2c(c1C)C(=O)CC(c1ccco1)C2 (stereo not drawn)	0.657µM*	?	0.461µM*	23.2%	?	.
COc1ccc(C(=O)Nc2nnc(S(=O)(=O)N(C)c3ccc(Cl)cc3)s2)cc1OC	.	.	.	.	0.4%[46.1 µM]	8.1
CC1Sc2ccc(S(=O)(=O)CCC(=O)N(C)Cc3ccccc3)cc2NC1=O (stereo not drawn)	-1.2%	-24.2%	.	64.6%	.	?
COc1ccc(C#Cc2c(-c3ccccc3OC)oc3ccccc23)cc1	.	.	.	.	.	-10.5
Cc1nc2ccccc2n1C1CCN(CC(=O)NCc2ccc(F)cc2)CC1	?	-5.3%	?	5.86µM*	-8.3%	2.1
Cc1cc2oc(C(=O)Nc3sc4c(c3C(=O)NCc3ccco3)CCC4)cc(=O)c2cc1C	.	.	7.3%[46.1 µM]	.	15.3%[46.1 µM]	0.0
COc1cccc(CN2C(=NC(=O)C3CCCO3)SC3CS(=O)(=O)CC32)c1 (stereo not drawn)	.	.	.	.	.	-5.9
CCc1nnc(NC(=O)c2ccc(F)c(S(=O)(=O)N3CCCCC3)c2)s1	8.0%	2.2%	.	11.7µM*	.	-34.3
COc1ccc2[nH]c(=O)c(CN(c3ccc(C)c(C)c3)S(C)(=O)=O)cc2c1	-21.2%	-8.5%	?	6.57µM*	?	4.0
COC(=O)c1ccc(OCC(O)CN(CC(C)C)CC(C)C)cc1 (stereo not drawn)	13.1µM*	2.9%	-19.4%	?	-6.2%	-10.8
O=C(COc1ccc(S(=O)(=O)N2CCCC2)cc1)NCc1ccco1	.	-2.4%	9.6%	-23.6%	3.6%	.
O=C(CSc1ccc([N+](=O)[O-])cn1)Nc1ccc2[nH]c(=O)[nH]c2c1	11.1%	0.7%	8.6%[46.1 µM]	4.65µM*	-17.1%[46.1 µM]	-12.4
O=C(N/N=C/c1cc(Cl)cc(Cl)c1O)c1ccncc1	13.1µM*	?	.	2.33µM*	.	-19.2
CCOCCn1ccc2c(OCC(=O)Nc3ccccc3OC)cccc2c1=O	?	?	-57.8%[46.1 µM]	?	-27.2%	11.8
CC1CCCCC1NC(=O)c1cc2c(=O)n3ccccc3nc2n1C (stereo not drawn)	0.2%	-28.8%	.	2.33µM*	.	?
COC(=O)c1cccc(C23CC4(C2)[C@H](CN(Cc2cccnc2)[C@@H]4c2ccccc2)C3c2ccccc2)c1 (stereo partly drawn)	11.7µM*	?	.	5.86µM*	.	-6.9
O=C(O)C1CC=CCC1C(=O)Nc1ccc(S(=O)(=O)N2CCCc3ccccc32)cc1 (stereo not drawn)	-1.2%	12.8%	2.06µM*	10.4µM*	3.26µM*	-76.4*
